# Test results from PubChem BioAssay AID1508600 (Functional Genomics Laboratory (NCATS/FGL), 2020).
# About 3,700 (7%) of roughly 53,000 sequences were called active. The full list was thinned out, with actives kept by preference. A number with no mark means an inactive call.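 The calls were made as follows: active = gene knockdowns whose robust z-score for IL-1 alpha signal is at least 2 or at most -2, so actives lie on both sides; inactive = the rest.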
# Test: Components of the Cytosolic LPS Sensing Pathway: Gene Identification via Genome-wide siRNA Screen;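 also: robust z of the log signal after scaling to non-targeting control siRNA wells of the plate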
# Settings: RAW264.7 macrophages, IL-1a HTRF, actives lie on both sides, screened at 100 nM (by protocol), cells primed 5 h with Pam3CSK4 first
# Outline: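 Read-out: IL-1a HTRF on supernatant, divided by plate negative-control median ×100, log-transformed and converted to robust z-score. Cells were RAW264.7 given 100 nM siRNA, Pam3CSK4-primed 5 hours, then LipidA-transfected 24 hour.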
row,Sequence,z-score
1,GGAUACAAAUCAGGUUCUCTT against Kansl2,0.0399
2,AGAGGAAGCUCGAAAACGGTT against Zrsr2,-0.2
3,GCACUAAUACUAACCAUGGTT against Rhox12,0.788
4,GGGUGAUUGAUCACUACUUTT against Olfr279,0.784
5,GGACUUUCUCUAGGAUCCATT against Slamf8,-0.705
6,GCACUAAGCUUUAUUCAUCTT against Mast2,-0.0104
7,CCUAUAGCAAUGGCAGCAGTT against Pkn1,-1.66
8,GGCUAUUAGGUUUGAAAUCTT against Grsf1,0.351
9,AGUGGGCUUCAAAUUUCCATT against Aym1,-0.551
10,GGCCUUACCAAAUGGAAGUTT against Ifih1,2.89 (active)
11,GGGACUUUGUAAACAGUUUTT against Eci2,1.61
12,GGGAUCAACAUUUACCGAATT against Ablim1,0.596
13,GGCACAUUGUGGUGUCUUGTT against Pycr1,-3e-05
14,GCUGAAAACUAGUCAGUCCTT against Epn3,-1.07
15,GCCUGUGUAUUCUCGCUAUTT against Mon1a,0.345
16,GCUAAGACAGAACUCUUCUTT against Nap1l5,3.14 (active)
17,GGCAUACCGGAAACUUGCCTT against Dnajb13,-0.266
18,GACAAGGCUUCAUAAAAAGTT against Qrich1,-0.312
19,GGAAGGAGGGUAUGUGGUUTT against Lgals9,-0.346
20,GCAUCCUUCACUCAAAUAUTT against Aspa,3.17 (active)
21,GCAACUUUUAAUUGGUCUATT against Agrn,-0.537
22,GGAUCUUCUUCUAUCAGUCTT against Ncf4,0.487
23,GCUCUCCUUGAUCGAGAGATT against Spryd7,-2.65 (active)
24,GGCACUCAACACCUGUAUATT against Olfr640,-1.34
25,GGACCAGAAACGCAUGCUUTT against Maml3,-0.762
26,GCAACAUUAGGAUUUAUAGTT against Gask1b,0.0376
27,GUUACCUCAGUGUUAUACUTT against Olfr45,1.7

row,Sequence,z-score
1,UACUUGUAGCCAUGGCUCUTT against Olfr685,0.334
2,CGAAGCACAUAUCUUUGAUTT against Zfp41,0.444
3,GCAUAUUACACAGCACUAGTT against Itgbl1,-0.802
4,GGAUUUCAGAAAGUGGCCUTT against Acad8,-1.22
5,GGUCAAACAAGAAACAGUUTT against Prdm1,0.417
6,GGCCAGAAGAACUAACAGUTT against Cept1,-0.11
7,CCUCUCAACCACUGACUGATT against Gpatch4,0.836
8,GGUCAAGACGGUCUACCGATT against Rab3d,-0.571
9,GGCUAUGUAGAUGGUUUUGTT against B830017H08Rik,2.65 (active)
10,GGAAAUUGGUCCAGUUAUUTT against Magee1,1.37
11,CGAUUCAAGGUAACAUAGATT against Esrrg,1.66
12,GGACUUGCUAAGAGACCAATT against Cntn2,4.74 (active)
13,CGGAAUCAUUCGGAAUGAGTT against Capza3,-1.01
14,GGCAAGGCUACUACUUGCATT against Fgf14,-0.117
15,CCGAGCAGUAUGUGAACGUTT against Cela1,3.56 (active)
16,GGCUUCAUGCCUUAUCCACTT against Fam166a,-0.314
17,GGAUUCUCACCAAAUACUUTT against Oprd1,0.305
18,GGAUAAAGUCACCUUCAUCTT against Itgam,1.86
19,CCAGUAUCUAAUUGGAAUATT against Paqr8,2.07 (active)
20,GGAGGUAGAAAAGACAAAATT against Jrk,1.96
21,GGCGUAAACAUGGUGUGCATT against Taok3,-0.807
22,GGAACAAGAGAGGACAAGUTT against Papss2,0.555
23,GCUUUGUGAUGGAUUACUATT against Ccl4,1.85
24,GCCACAUAAGGUUGUUCCCTT against Gamt,2.9 (active)
25,GGAAACCUUUUCAUUAACATT against Il23r,0.138
26,GGAUAUCACAUAGCAUCGGTT against 1700025G04Rik,-0.742
27,GGCUGAAGAGAUUGUCAAUTT against Aars,-0.392
